rRNA inh HTS – selective bacterial rRNA inhibition in E. coli; E. coli WT GFP vs humanized-ribosome RFP mutants, fluorescence, 24 h; hits give low values; DMSO median 0, no signal -100; GFP signal change (wild-type ribosome), % (concentration not given with the values); actives 1.6% (n = 350,000);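 active = significant combined selectivity score with lowered wild-type GFP, culture density cut under 30%, mutant RFP and density less affected; inactive = any of these conditions unmet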
esBAF inh – blocks esBAF chromatin remodeling in mouse ES cells; Bmi1-luciferase knock-in reporter, 24 h; 100% = twice the neutral-well signal; reporter increase, % at 12.5 µM; actives 2% (n = 350,000); AID 602393; in the data active = activation above about 40%; inconclusive = no clear call, values can overlap the other calls;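 also: a rise in the Bmi1 reporter signal indicates esBAF inhibition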
Wnt bcat act – Wnt/beta-catenin pathway activation | actives 1.2% (n = 300,000) | Wnt/beta-catenin reporter cell assay, activator, plate reader | AID 743398 | activation, % at 9.35 µM; in the data active = activation above about 30%, passing the limit was not always enough; inconclusive = no clear call, values can overlap the other calls
MITF act – increases MITF-driven TRPM1 promoter luciferase signal; SK-MEL-5 TRPM1-promoter luciferase, 24 h; % of positive control, neutral wells = 0; activation, % at 12.5 µM; actives 0.75% (n = 300,000);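 active = mean activation of at least 80% with every replicate also reaching 80%; inconclusive = mean reaches 80% but some replicate falls short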
AF4-AF9 inh – MLL-AF4/AF9 protein interaction inhibition; P42568; AlphaScreen, biotin-AF4 peptide binding to FLAG-AF9; inhibition, % at 10 µM; actives 0.47% (n = 350,000);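 active = every replicate reaching a set inhibition limit, whatever the replicate mean, cut at about 25% in these data; inconclusive = mean inhibition reaches that limit but some replicates miss it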
Target sequence (P42568 whole entry, looked up): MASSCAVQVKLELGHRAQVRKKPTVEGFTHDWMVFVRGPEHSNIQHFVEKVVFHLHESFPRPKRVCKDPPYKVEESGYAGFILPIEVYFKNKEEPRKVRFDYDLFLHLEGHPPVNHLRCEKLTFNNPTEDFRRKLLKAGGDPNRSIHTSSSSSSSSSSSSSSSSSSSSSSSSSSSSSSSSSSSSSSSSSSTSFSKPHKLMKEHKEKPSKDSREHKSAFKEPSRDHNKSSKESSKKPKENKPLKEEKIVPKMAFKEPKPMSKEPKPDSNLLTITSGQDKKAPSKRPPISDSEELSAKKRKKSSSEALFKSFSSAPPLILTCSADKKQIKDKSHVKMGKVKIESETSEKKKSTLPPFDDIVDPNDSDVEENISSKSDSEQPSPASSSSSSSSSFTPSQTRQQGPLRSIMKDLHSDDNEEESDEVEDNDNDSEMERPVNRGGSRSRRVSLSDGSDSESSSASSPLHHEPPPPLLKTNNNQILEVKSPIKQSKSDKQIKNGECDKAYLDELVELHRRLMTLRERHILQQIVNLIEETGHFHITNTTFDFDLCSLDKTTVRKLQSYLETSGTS
Ring1 derepress – esBAF inhibition confirmed by Ring1 de-repression. 550 tested, under 10 active. shares compounds with esBAF inh. mouse ESC E14, Ring1 mRNA RT-qPCR fold change. AID 743176. fold change at 33 µM;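 active = Ring1 gene expression raised more than 2-fold over untreated cells in both replicates at either tested dose; inconclusive = only one replicate above 2-fold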;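 also: Ring1 transcript normalised to actin housekeeping signal by TaqMan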
esBAF Fgf4 qPCR – esBAF inhibition confirmed by Fgf4 repression. shares compounds with esBAF inh. mouse ESC E14, Fgf4 mRNA qPCR fold change; hits give low values. Fgf4 expression fold change at 33 µM. actives 4% (n = 550). AID 743177;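 active = Fgf4 expression under 0.8 fold of control in both repeat measurements at one or both tested doses; inconclusive = under 0.8 fold in just a single repeat measurement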;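 also: Fgf4 transcript normalised to actin in duplex TaqMan qPCR; cells exposed to compound for 24 h before lysis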
Bmi1 derepress – esBAF inhibition confirmed by Bmi1 de-repression; shares compounds with esBAF inh; mouse ESE14 ES cells, Bmi1 mRNA qPCR fold; hits give high values; fold change at 33 µM; 550 tested, under 10 active;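 active = Bmi1 expression fold change above 6 at either tested concentration, seen in replicate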;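 also: higher fold means more Bmi1 de-repression and stronger esBAF inhibition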
A549 tox SP – kills or reduces viability of A549 cells; shares compounds with esBAF inh; A549 cytotoxicity, plate reader; cell viability change % (negative = cytotoxic), % at 25 µM, hits read low; 550 tested, under 10 active; call rule not given here
HepG2 tox SP – kills or reduces viability of HepG2 cells | shares compounds with esBAF inh | HepG2 cytotoxicity, plate reader; hits give low values | activity change, negative = inhibition, % at 25 µM | actives 4% (n = 550); in the data active = activity change below about -50%
HEK293 tox SP – HEK293 cell cytotoxicity at single point; shares compounds with esBAF inh; plate reader; activity change, negative = inhibition, % at 25 µM, hits read low; actives 3% (n = 550); AID 743190; in the data active = activity change below about -38%, passing the limit was not always enough
Large screens that a line does not name were inactive (follow-up assays come after a bar, where shown). Rows were chosen to be rich in hits. Some 3.7% of all compounds tested hit in one or more screens of this group.

CC(=O)Nc1ncc(Cc2cccc(Cl)c2)s1	none (no result: esBAF inh)
O=C(c1cc(-c2cccc(Cl)c2)on1)N1CCN(c2ccccc2)CC1	none
Cc1cc2oc(=O)cc(CN(C)Cc3ccccc3F)c2cc1Cl	esBAF inh 63.7 (no result: rRNA inh HTS) | Ring1 derepress inactive | esBAF Fgf4 qPCR 0.653 | Bmi1 derepress inactive | A549 tox SP inactive | HepG2 tox SP inactive | HEK293 tox SP inactive
CCOC(=O)c1cc2c(C)[nH]c(C)c2cc(C(=O)OCC)c1=O	none (no result: esBAF inh)
O=C(CC1C(=O)NCCN1Cc1ccccc1C(F)(F)F)NCCn1cccn1 (stereo not given)	none
CSc1nnc(NC(=O)C23CC4CC(CC(C4)C2)C3)s1	esBAF inh 58.4 | Ring1 derepress inactive | esBAF Fgf4 qPCR inconclusive | Bmi1 derepress inactive | A549 tox SP inactive | HepG2 tox SP inactive | HEK293 tox SP inactive
CCCCCCCCC[n+]1cccc2c3ccccc3ccc21	none (no result: rRNA inh HTS, esBAF inh, Wnt bcat act, AF4-AF9 inh)
CCCN1C[C@@H](C)[C@H](OC)CN(C)C(=O)c2ccc(NC(=O)c3cccc(F)c3)cc2OC[C@H]1C	AF4-AF9 inh inconclusive (no result: Wnt bcat act, MITF act)
O=C(Nc1ccccc1)OCC1CCCN2CCCCC12 (stereo not given)	none (no result: rRNA inh HTS)
Cc1cc(C)cc(OCCN2CCOCC2)c1	none (no result: MITF act)
Cc1nc(-c2ccc(Cl)cc2)sc1C1(C)CC(c2cccnc2)=NO1 (stereo not given)	esBAF inh 77 | Ring1 derepress inactive | esBAF Fgf4 qPCR inactive | Bmi1 derepress inactive | A549 tox SP inactive | HepG2 tox SP inactive | HEK293 tox SP inactive
Cc1ccsc1CN(C)C(=O)C1CCC(=O)N(CCc2cccc(F)c2)C1 (stereo not given)	esBAF inh 65 | Ring1 derepress inactive | esBAF Fgf4 qPCR inactive | Bmi1 derepress inactive | A549 tox SP inactive | HepG2 tox SP inactive | HEK293 tox SP inactive
Oc1ccc(Br)cc1-c1n[nH]c(=S)n1Cc1ccccc1	none
COc1ccccc1-n1cc(C(=O)NCC(=O)NCc2ccc(F)cc2)c2ccccc2c1=O	none (no result: esBAF inh)
O=C(NC1CCN(c2ncccn2)CC1)c1c(F)cccc1F	none
CCC1CCCCN1C(=O)c1ccc2nc(Cc3ccc(OC)cc3)oc2c1 (stereo not given)	esBAF inh 67, MITF act inconclusive | Ring1 derepress inactive | esBAF Fgf4 qPCR inactive | Bmi1 derepress inactive | A549 tox SP inactive | HepG2 tox SP inactive | HEK293 tox SP inactive
O=C(Nc1ccc(F)c(Cl)c1)c1cc(C2CCCN(C(=O)C3CC3)C2)on1 (stereo not given)	esBAF inh 76.6, Wnt bcat act 38.3 (no result: MITF act) | Ring1 derepress inactive | esBAF Fgf4 qPCR inactive | Bmi1 derepress inactive | A549 tox SP inactive | HepG2 tox SP inactive | HEK293 tox SP inactive
COc1cc(C=O)c(Br)cc1OCc1ccc(C)cc1	esBAF inh 81.4 (no result: rRNA inh HTS, Wnt bcat act, AF4-AF9 inh) | Ring1 derepress inactive | esBAF Fgf4 qPCR inactive | Bmi1 derepress inactive | A549 tox SP inactive | HepG2 tox SP inactive | HEK293 tox SP inactive
COc1ccc(-c2coc3c(CN4CCOCC4)c(O)ccc3c2=O)cc1	none
CCn1c(SCc2ccccc2Cl)nc2ccccc21	esBAF inh 56.9 (no result: rRNA inh HTS, AF4-AF9 inh) | Ring1 derepress inactive | esBAF Fgf4 qPCR inactive | Bmi1 derepress inactive | A549 tox SP inactive | HepG2 tox SP inactive | HEK293 tox SP inactive
O=C(O)COCC(=O)Nc1cc(C(F)(F)F)cc(C(F)(F)F)c1	none (no result: esBAF inh)
COC(=O)c1sc(NC(=O)c2ccc(C)o2)nc1C	none (no result: esBAF inh)
COc1cc(-n2c(-c3ccccc3)n[nH]c2=S)c(OC)cc1Cl	none (no result: esBAF inh)
CCOC(=O)C1=C(CSc2nc(-c3ccccc3)ccc2C#N)OC(N)=C(C#N)C1c1cccnc1 (stereo not given)	esBAF inh 72.6 (no result: rRNA inh HTS, Wnt bcat act, AF4-AF9 inh) | Ring1 derepress inactive | esBAF Fgf4 qPCR inconclusive | Bmi1 derepress inactive | A549 tox SP inactive | HepG2 tox SP inactive | HEK293 tox SP inactive
COc1cccc(-c2cc(C(=O)N3CCOCC3)no2)c1	none
COc1cccc(S(=O)(=O)N2CCCCN3[C@H](CO)[C@@H](c4ccc(C#CCC(C)C)cc4)[C@@H]3C2)c1	none (no result: Wnt bcat act, MITF act)
Cc1cccc(NC(=O)C2C3CCCCC32)c1 (stereo not given)	esBAF inh 66.8 | Ring1 derepress inactive | esBAF Fgf4 qPCR inactive | Bmi1 derepress inactive | A549 tox SP inactive | HepG2 tox SP inactive | HEK293 tox SP inactive
COc1ccc(-c2cc(C(=O)N3CCN(c4ccccc4O)CC3)c3ccccc3n2)cc1OC	none (no result: esBAF inh)
COc1ccc(-c2cc(C(=O)N3CCN(c4ccccc4O)CC3)c3ccccc3n2)cc1	esBAF inh 63.7 (no result: MITF act) | Ring1 derepress inactive | esBAF Fgf4 qPCR inactive | Bmi1 derepress inactive | A549 tox SP inactive | HepG2 tox SP inactive | HEK293 tox SP inactive
Cc1ccc(C)c(NC(=O)C2CC3CCC2C3)c1 (stereo not given)	none (no result: MITF act)
O=C(CC(=O)c1ccccc1)Nc1ccccc1	esBAF inh 76, Wnt bcat act 34 (no result: MITF act) | Ring1 derepress inactive | esBAF Fgf4 qPCR inactive | Bmi1 derepress inactive | A549 tox SP inactive | HepG2 tox SP inactive | HEK293 tox SP inactive
COc1ccc(/C=C/C(=O)Oc2cccc(/C=N/NC(=O)Cc3ccc(Br)cc3)c2)cc1	esBAF inh 63 | Ring1 derepress inactive | esBAF Fgf4 qPCR inconclusive | Bmi1 derepress inactive | A549 tox SP inactive | HepG2 tox SP inactive | HEK293 tox SP inactive
COc1ccc(-c2cnc(C(O)c3ccccc3)[nH]2)cc1 (stereo not given)	esBAF inh 65 (no result: MITF act) | Ring1 derepress inactive | esBAF Fgf4 qPCR inactive | Bmi1 derepress inactive | A549 tox SP inactive | HepG2 tox SP inactive | HEK293 tox SP inactive
COc1ccccc1NC(=O)NCCc1ccccc1	none
Cc1ccc(Cl)c2c(N=Nc3ccccc3)c(O)[nH]c12	esBAF inh 57.6 | Ring1 derepress inactive | esBAF Fgf4 qPCR inactive | Bmi1 derepress inactive | A549 tox SP inactive | HepG2 tox SP inactive | HEK293 tox SP inactive
N#Cc1c(/N=C/c2cccs2)sc2c1CCC2	esBAF inh 105 (no result: rRNA inh HTS, MITF act, AF4-AF9 inh) | Ring1 derepress inactive | esBAF Fgf4 qPCR inconclusive | Bmi1 derepress inactive | A549 tox SP inactive | HepG2 tox SP inactive | HEK293 tox SP inactive
